Experimental data as given in PubChem BioAssay.
Active and inactive are the calls of the source. Unless noted, no rule for the calls is given here.

Tests used:
[1] = test system: Wnt5a (protein binding on small-molecule microarray); experiment: Wnt5a binders on small-molecule microarray, primary screen, biophysical, 635/667 nm fluorescence (AID 1142); conditions: 635 nm fluorescence, higher = more signal;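 also: fluorescence read at 667 nm with signal to noise per printed feature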
[2] = cell viability in Huh7 cells, primary screen, cytotoxicity control for HCV replication inhibitor project, CellTiter-Glo luminescence, basal, 48 h (AID 1143); conditions: Huh7 HCV replicon, higher = more signal, called active from +8 up or from −8 down;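 also: Huh7 hepatoma cells carrying a hepatitis C replication reporter with no stimulus; test concentration not given here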
[3] = P. aeruginosa biofilm formation inhibitors, primary screen, PAO1 strain, BacTiter-Glo luminescence, LB-PBS (AID 1144); conditions: 12 h, higher = more signal
[4] = CREB reporter modulators without forskolin, primary screen, cell-based, PC12, CRE-LacZ reporter, unstimulated (AID 1145); conditions: no forskolin, luminescence, 4.5 h, higher = more signal, called active from +8 up or from −8 down
[5] = CREB reporter modulators under forskolin, primary screen, cell-based, PC12, CRE-LacZ reporter, forskolin-stimulated (AID 1146); conditions: luminescence, 4.5 h, higher = more signal, called active from +8 up or from −8 down;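 also: PC12 cells with 6xCRE LacZ reporter stimulated by forskolin 10 µM; beta-galactosidase reporter signal reflecting CREB driven transcription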
[6] = target: Streptavidin (Streptomyces avidinii) (UniProt P22629); experiment: streptavidin binders on small-molecule microarray, primary screen, artefact control for SMM compound annotation, biophysical, 635/667 nm fluorescence (AID 1147); conditions: streptavidin binding, higher = more signal;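 also: signal reflects streptavidin binding to arrayed compounds as a control protein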
[7] = small-molecule binders of probe aInhba, primary screen, biochemical, small-molecule microarray, 635/667 nm fluorescence (AID 1148); conditions: higher = more signal;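 also: score merges 667nm spot fluorescence with signal-to-noise for antibody binding to printed compounds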
Torsin-1A (Homo sapiens) [8] = target: Torsin-1A (Homo sapiens) (UniProt O14656); experiment: torsin A binders from cell lysate, primary screen, small-molecule microarray, wild-type, 635/667 nm (AID 1149); conditions: COS7 hTOR1A-WT lysate, 635 nm fluorescence, higher = more signal
Torsin-1A (Homo sapiens) [9] = target: Torsin-1A (Homo sapiens) (UniProt O14656); experiment: small-molecule binders of mutant TOR1A in lysate, primary screen, cell lysate, small-molecule microarray, COS7 lysate, 635/667 nm fluorescence (AID 1150); conditions: COS7 hTOR1A mutant lysate, 635 nm fluorescence, higher = more signal;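 also: score pools 667 nm emission and signal to noise measuring lysate protein binding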
[10] = test system: Sonic hedgehog protein (Shh); experiment: small-molecule binders of Shh protein, primary screen, biochemical, small-molecule microarray, 635/667 nm fluorescence (AID 1151); conditions: small-molecule microarray binding, 635 nm fluorescence; higher = more signal;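 also: Shh protein binding to compounds spotted on small-molecule microarray slides; score combines spot fluorescence intensity with signal-to-noise across triplicate slides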
[11] = E. coli DRC41 culture turbidity changes, primary screen, E. coli filamentation inducer project, strain DRC41, OD650, 48 h (AID 1152);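 also: E. coli MC1000 strain DRC41 lacking acrAB efflux pump and sulA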; conditions: E. coli DRC41 (acrAB sulA), higher = more signal, called active from +8 up or from −8 down
[12] = small-molecule binders of probe aLefty1, primary screen, biochemical, small-molecule microarray, 635/667 nm fluorescence (AID 1153); conditions: higher = more signal;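 also: score merges spot fluorescence with signal-to-noise ratio from the scanned slide images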
[13] = PSAC antagonists in infected red cells, primary screen, cell-based, P. falciparum Indochina, OD700, 1 h (AID 1154); conditions: P. falciparum Indochina infected RBC osmotic lysis, higher = more signal, called active from +8 up or from −8 down
[14] = PSAC antagonists in infected red cells, primary screen, cell-based, P. falciparum Indochina, OD700, 2 h (AID 1155);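 also: lysis reports solute entry through the parasite surface anion channel PSAC; channel blockers reduce lysis of infected cells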; conditions: P. falciparum Indochina infected erythrocytes, osmotic lysis OD700; higher = more signal, called active from +8 up or from −8 down
[15] = osmotic lysis modulators in infected erythrocytes, primary screen, PSAC antagonist project, cell-based, P. falciparum Indochina, OD700, 3 h (AID 1156); conditions: higher = more signal, called active from +8 up or from −8 down
[16] = PSAC antagonists in infected red cells, primary screen, cell-based, P. falciparum Indochina, OD700, 18 h (AID 1157); conditions: P. falciparum Indochina infected erythrocytes, osmotic lysis OD700, 18 h; higher = more signal, called active from +8 up or from −8 down
[17] = modulators of S6 phosphorylation in cells, primary screen, cell-based, A549, cytoblot, luminescence, serum-stimulated (AID 1158); conditions: A549 phospho-S6 cytoblot, 5 h, higher = more signal;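 also: serum-stimulated A549 lung adenocarcinoma cells; signal is phosphorylated S6 detected by cytoblot immunostaining with HRP secondary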
[18] = target: NADPH oxidase 2 (Homo sapiens) (UniProt P04839); experiment: NOX2-dependent H2O2 signal modulators, primary screen, NOX inhibitor project, cell-based, HEK293-NOX2, PMA-stimulated, Amplex Red fluorescence (AID 1159); conditions: 45 min, higher = more signal, called active from +8 up or from −8 down; also: test concentration not given here
[19] = target: NADPH oxidase 4 (Homo sapiens) (UniProt Q9NPH5); experiment: NOX4-dependent H2O2 signal modulators, primary screen, NOX inhibitor project, cell-based, HEK293-NOX4, tetracycline-induced, Amplex Red fluorescence (AID 1160); conditions: 45 min, higher = more signal, called active from +8 up or from −8 down
[20] = target: NADPH oxidase 5 (Homo sapiens) (UniProt Q96PH1); experiment: NOX5-dependent H2O2 signal modulators, primary screen, NOX inhibitor project, cell-based, HEK293-NOX5, Amplex Red fluorescence (AID 1161); conditions: HEK293-NOX5, ionomycin, 45 min, higher = more signal
NADPH oxidase 5 (Homo sapiens), sequence (Q96PH1 whole entry, looked up): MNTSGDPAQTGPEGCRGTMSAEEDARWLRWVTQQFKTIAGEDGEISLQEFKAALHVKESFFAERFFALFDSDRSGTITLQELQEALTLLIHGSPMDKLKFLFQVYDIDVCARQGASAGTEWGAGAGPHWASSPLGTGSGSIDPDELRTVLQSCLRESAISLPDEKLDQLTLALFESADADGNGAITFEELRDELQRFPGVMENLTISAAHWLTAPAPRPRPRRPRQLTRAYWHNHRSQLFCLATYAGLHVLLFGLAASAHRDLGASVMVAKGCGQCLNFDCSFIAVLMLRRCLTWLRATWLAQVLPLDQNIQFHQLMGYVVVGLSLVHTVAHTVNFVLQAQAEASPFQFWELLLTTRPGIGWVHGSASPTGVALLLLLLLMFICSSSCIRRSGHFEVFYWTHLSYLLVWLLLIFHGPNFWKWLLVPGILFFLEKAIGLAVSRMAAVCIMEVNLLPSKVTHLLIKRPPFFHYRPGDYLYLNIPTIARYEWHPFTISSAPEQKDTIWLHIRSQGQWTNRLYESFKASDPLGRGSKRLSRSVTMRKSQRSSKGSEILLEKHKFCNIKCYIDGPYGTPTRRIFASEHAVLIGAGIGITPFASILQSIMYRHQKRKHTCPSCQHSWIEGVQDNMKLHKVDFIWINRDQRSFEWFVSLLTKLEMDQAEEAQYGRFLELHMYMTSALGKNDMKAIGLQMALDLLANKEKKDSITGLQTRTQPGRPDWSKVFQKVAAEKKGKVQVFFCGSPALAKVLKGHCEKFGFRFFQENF

NADPH oxidase 2 (Homo sapiens), sequence (P04839 whole entry, looked up): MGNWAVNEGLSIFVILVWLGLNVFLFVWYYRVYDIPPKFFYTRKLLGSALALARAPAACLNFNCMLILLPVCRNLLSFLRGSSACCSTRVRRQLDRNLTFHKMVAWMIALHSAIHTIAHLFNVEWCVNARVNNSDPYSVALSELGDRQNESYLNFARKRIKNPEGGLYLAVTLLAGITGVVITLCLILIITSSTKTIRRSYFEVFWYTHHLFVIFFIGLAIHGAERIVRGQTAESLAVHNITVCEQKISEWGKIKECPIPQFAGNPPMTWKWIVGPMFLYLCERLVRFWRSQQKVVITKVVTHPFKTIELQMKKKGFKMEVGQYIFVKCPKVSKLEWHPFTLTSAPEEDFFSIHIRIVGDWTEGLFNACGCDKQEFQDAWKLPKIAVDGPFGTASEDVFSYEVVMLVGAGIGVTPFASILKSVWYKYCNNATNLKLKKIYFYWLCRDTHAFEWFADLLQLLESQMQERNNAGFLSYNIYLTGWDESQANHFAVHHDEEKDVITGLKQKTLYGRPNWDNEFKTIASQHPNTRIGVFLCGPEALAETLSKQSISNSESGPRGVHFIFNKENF
Streptavidin (Streptomyces avidinii), sequence (P22629 whole entry, looked up): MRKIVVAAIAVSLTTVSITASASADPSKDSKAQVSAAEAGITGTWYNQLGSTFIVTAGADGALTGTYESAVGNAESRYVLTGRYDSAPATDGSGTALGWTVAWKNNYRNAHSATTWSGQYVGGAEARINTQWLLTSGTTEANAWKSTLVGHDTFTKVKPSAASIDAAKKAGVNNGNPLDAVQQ
Torsin-1A (Homo sapiens), sequence (O14656 whole entry, looked up): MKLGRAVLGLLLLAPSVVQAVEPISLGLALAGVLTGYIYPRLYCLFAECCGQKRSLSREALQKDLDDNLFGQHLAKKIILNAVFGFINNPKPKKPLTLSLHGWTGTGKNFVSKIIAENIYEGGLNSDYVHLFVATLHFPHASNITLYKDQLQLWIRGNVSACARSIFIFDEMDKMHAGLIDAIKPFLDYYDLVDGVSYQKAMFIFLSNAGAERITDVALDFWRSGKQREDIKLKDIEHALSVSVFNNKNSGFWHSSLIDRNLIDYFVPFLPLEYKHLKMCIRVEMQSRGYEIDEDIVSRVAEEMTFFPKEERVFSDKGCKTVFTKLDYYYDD
NADPH oxidase 4 (Homo sapiens), sequence (Q9NPH5 whole entry, looked up): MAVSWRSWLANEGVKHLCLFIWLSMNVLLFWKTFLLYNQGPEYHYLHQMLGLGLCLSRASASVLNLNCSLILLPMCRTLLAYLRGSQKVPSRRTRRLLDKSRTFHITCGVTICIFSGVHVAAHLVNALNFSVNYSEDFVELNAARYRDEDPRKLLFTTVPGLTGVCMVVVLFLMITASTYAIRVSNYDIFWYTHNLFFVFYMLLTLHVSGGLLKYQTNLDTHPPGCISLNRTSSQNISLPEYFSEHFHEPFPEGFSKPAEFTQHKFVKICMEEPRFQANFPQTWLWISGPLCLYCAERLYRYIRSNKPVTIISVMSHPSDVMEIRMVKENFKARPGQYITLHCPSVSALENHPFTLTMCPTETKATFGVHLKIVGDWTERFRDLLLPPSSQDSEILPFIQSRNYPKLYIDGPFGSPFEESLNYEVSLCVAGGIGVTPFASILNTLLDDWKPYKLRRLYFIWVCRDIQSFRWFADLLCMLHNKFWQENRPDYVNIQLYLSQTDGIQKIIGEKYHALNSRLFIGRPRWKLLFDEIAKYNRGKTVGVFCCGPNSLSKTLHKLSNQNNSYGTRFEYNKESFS

| SMILES | composite z-score [1] | z-score [2] | z-score [3] | z-score [4] | z-score [5] | composite z-score [6] | composite z-score [7] | composite z-score (Torsin-1A (Homo sapiens) [8]) | composite z-score (Torsin-1A (Homo sapiens) [9]) | composite z-score [10] | z-score [11] | composite z-score [12] | z-score [13] | z-score [14] | z-score [15] | z-score [16] | z-score [17] | z-score [18] | z-score [19] | z-score [20] |
| --- | --- | --- | --- | --- | --- | --- | --- | --- | --- | --- | --- | --- | --- | --- | --- | --- | --- | --- | --- | --- |
| COC(=O)C(CC#Cc1ccc2c(c1)[C@]1(C(=O)N2)[C@H](c2ccc(O)cc2)N2[C@H](c3ccccc3)[C@H](c3ccccc3)OC(=O)[C@H]2[C@@H]1C(N)=O)C(=O)OC | -0.206 | -1.94 (inactive) | -1.56 (inactive) | 0.212 (inactive) | -0.615 (inactive) | -1.42 | -0.153 | -1.15 | -0.491 | -0.907 | 2.05 (inactive) | -0.216 | 1.09 (inactive) | 1.58 (inactive) | 0.6 (inactive) | 1.3 (inactive) | 1.39 | 0.222 (inactive) | 0.356 (inactive) | -0.453 |
| COc1ccccc1CN1C(=O)c2ccccc2[C@](Cc2ccccc2I)(C(=O)NCCN2CCOCC2)[C@@H]1c1ccc(CO)cc1 | 0.375 | -4.52 (inactive) | 0.506 (inactive) | 0.648 (inactive) | -0.746 (inactive) | 0.593 | -0.101 | 0.301 | 0.504 | 1.48 | 0.117 (inactive) | -0.181 | 9.62 (active) | 0.349 (inactive) | -0.113 (inactive) | -0.385 (inactive) | 1.39 | -1.81 (inactive) | 0.454 (inactive) | -0.824 |
| COCCOC(=O)N1C(=O)[C@@]2(c3cc(C#Cc4ccc(OC)cc4)ccc31)[C@H](C(=O)N1CCc3cc(OC)c(OC)cc3C1)[C@H]1C(=O)O[C@H](c3ccccc3)[C@H](c3ccccc3)N1[C@@H]2c1ccc(O)cc1 | 0.783 | -0.637 (inactive) | 0.693 (inactive) | -0.0688 (inactive) | 0.236 (inactive) | 0.802 | 1.06 | 0.58 | 0.984 | 0.813 | 0.515 (inactive) | 1.05 | 1.74 (inactive) | 0.402 (inactive) | 0.295 (inactive) | 0.285 (inactive) | 0.269 | 0.987 (inactive) | -1.37 (inactive) | 0.321 |
| CCCC=C(CCC)[C@@H](NC(=O)Cc1ccccc1)c1ccc(C(=O)OC)cc1 | 0.372 | -2.2 (inactive) | 0.354 (inactive) | 0.0041 (inactive) | 0.545 (inactive) | 1.68 | 0.376 | -0.0377 | -0.414 | -0.284 | -1.45 (inactive) | 1.47 | 1.19 (inactive) | 0.194 (inactive) | -0.0448 (inactive) | 0.25 (inactive) | -0.504 | -0.458 (inactive) | 0.261 (inactive) | 1.89 |
| C=CC[C@@]1(C(=O)NCCN2CCOCC2)N=C(c2ccc(OCCCO)cc2)O[C@@H]1c1ccccc1 | 1.32 | -0.914 (inactive) | -0.299 (inactive) | 0.54 (inactive) | -0.0392 (inactive) | 0.803 | 0.328 | 1.24 | 0.94 | 2.1 | -0.302 (inactive) | 0.562 | 18.7 (active) | 3.03 (inactive) | 1.55 (inactive) | 0.863 (inactive) | -0.501 | 0.48 (inactive) | 0.62 (inactive) | -0.092 |
| NC(=O)NCC#Cc1ccc2c(c1)[C@]1(C(=O)N2)[C@H](c2ccc(O)cc2)N2[C@H](c3ccccc3)[C@H](c3ccccc3)OC(=O)[C@H]2[C@@H]1C(=O)NC[C@H](O)c1ccccc1 | -0.579 | -0.383 (inactive) | 0.502 (inactive) | 0.48 (inactive) | -0.334 (inactive) | -1.85 | -0.239 | -1.19 | -1 | -1.22 | 0.578 (inactive) | -0.316 | -0.0501 (inactive) | 0.647 (inactive) | 0.223 (inactive) | 0.363 (inactive) | -0.328 | 0.251 (inactive) | -0.258 (inactive) | -0.0927 |
| COCCCNC(=O)[C@@H]1c2ccccc2C(=O)N(Cc2cc(F)cc(C(F)(F)F)c2)[C@H]1c1ccc(CO)cc1 | -0.575 | -0.016 (inactive) | -0.043 (inactive) | 0.944 (inactive) | -0.224 (inactive) | -0.716 | -0.264 | -2.22 | -0.0932 | -0.508 | -0.0134 (inactive) | -0.25 | 1.49 (inactive) | 0.35 (inactive) | 0.62 (inactive) | 0.0592 (inactive) | -0.731 | 0.193 (inactive) | 0.401 (inactive) | 0.774 |
| COCCOC(=O)N1C(=O)[C@@]2(c3cc(C#CCC(C(=O)OC)C(=O)OC)ccc31)[C@H](c1ccc(OCCO)cc1)N1[C@H](c3ccccc3)[C@H](c3ccccc3)OC(=O)[C@H]1[C@@H]2C(N)=O | 0.0271 | -1.29 (inactive) | 0.719 (inactive) | 0.892 (inactive) | 1.64 (inactive) | 0.576 | 0.13 | 0.337 | 1.01 | 0.989 | -0.361 (inactive) | -0.147 | 5.25 (inactive) | 1.58 (inactive) | 0.478 (inactive) | 0.59 (inactive) | 0.702 | 2.17 (inactive) | 0.988 (inactive) | 0.717 |
| CCOC(=O)C1=CC[C@@H](c2ccc(N(CC)CC)cc2)N(S(=O)(=O)c2ccc(C)cc2)[C@H]1c1ccc([N+](=O)[O-])cc1 | -0.383 | -3.45 (inactive) | 0.858 (inactive) | -0.583 (inactive) | 0.619 (inactive) | 1.08 | -0.0332 | -1 | -0.101 | -0.438 | -1.24 (inactive) | 0.437 | 1.66 (inactive) | 0.86 (inactive) | 0.723 (inactive) | 0.779 (inactive) | -0.779 | 0.599 (inactive) | -1.37 (inactive) | -0.131 |
| COC(=O)[C@@]1(Cc2ccccc2)[C@H]2c3cc(C(=O)N(C)C)n(Cc4ccc(O)c(OC)c4)c3C[C@H]2CN1C(=O)c1ccccc1 | 0.672 | -4.52 (inactive) | -0.886 (inactive) | -0.565 (inactive) | 0.883 (inactive) | 0.468 | 0.877 | 0.698 | 1.06 | -0.851 | -0.404 (inactive) | 0.774 | 2.41 (inactive) | -0.214 (inactive) | 0.158 (inactive) | -1.32 (inactive) | 1.67 | -4.69 (inactive) | -6.03 (inactive) | -6.08 |
